Experimental data as given in PubChem BioAssay (EPA / NIEHS).
Activity calls are given as the source filed them. Rule for the calls: active = hit-call score of the fitted dose curve at least 0.9, where 1 is the maximum; inactive = score below 0.9.

Experiments:
[1] = CEETOX_H295R_TESTO: CeeTox H295R High-throughput Steroidogenesis Assay for Testosterone (TESTO) (AID 2283457); conditions: actives raise or lower the signal
Method in brief: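 H295R adrenal cells, passage ≤10, exposed to chemicals for 48 h. Testosterone in medium measured by MTBE extraction and HPLC-MS/MS against a 7-point standard curve. Bidirectional fit versus DMSO; MTT viability checked in the same wells.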

[2] = read-out: Cytochrome P450 (CYP1A1), CYP1A1 (gene 1543); experiment: LTEA_HepaRG_CYP1A1: Life Technologies and Expression Analysis (LTEA) Assay for Cytochrome P450 (CYP1A1) using HepaRG (AID 2283454); conditions: mRNA level, 48 h; actives raise or lower the signal
Method in brief: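 Differentiated human HepaRG cells, after 48 h plating, exposed in duplicate for 48 h in serum-free induction medium to 8 half-log concentrations up to 100 uM in 0.5% DMSO. CYP1A1 mRNA by qRT-PCR, normalized to ACTB/GAPDH/POLR2A; bidirectional fit versus DMSO.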

[3] = read-out: Forkhead box O1 (FOXO1), FOXO1 (gene 2308); experiment: LTEA_HepaRG_FOXO1: Life Technologies and Expression Analysis (LTEA) Assay for Forkhead box O1 (FOXO1) using HepaRG (AID 2283456); conditions: mRNA level, 48 h; actives raise or lower the signal
Method in brief: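 FOXO1 transcript quantified by qRT-PCR after 48 h chemical exposure (top 100 uM, half-log steps, 0.5% DMSO) of HepaRG cells, housekeeping-normalized (ACTB/GAPDH/POLR2A). Changes fitted in both directions relative to vehicle.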

[4] = read-out: Forkhead box O3 (FOXO3), FOXO3 (gene 2309); experiment: LTEA_HepaRG_FOXO3: Life Technologies and Expression Analysis (LTEA) Assay for Forkhead box O3 (FOXO3) using HepaRG (AID 2283459); conditions: mRNA level, 48 h; actives raise or lower the signal
Method in brief: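 FOXO3 transcript measured by qRT-PCR (normalized to ACTB, GAPDH, POLR2A) after 48 h exposure of HepaRG cells in serum-free induction medium. Duplicates, eight half-log concentrations up to 100 uM, 0.5% DMSO; gain or loss fitted against DMSO.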

[5] = read-out: ABC Transporter (ABCB1), ABCB1 (gene 5243); experiment: LTEA_HepaRG_ABCB1: Life Technologies and Expression Analysis (LTEA) Assay for ABC Transporter (ABCB1) using HepaRG (AID 2283460); conditions: mRNA level, 48 h; actives raise or lower the signal
Method in brief: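 ABCB1 transcript level measured by TaqMan qRT-PCR against three housekeeping genes after 48 h chemical exposure of differentiated HepaRG cells. Top concentration 100 uM, half-log steps, eight points, 0.5% DMSO vehicle; bidirectional fit relative to DMSO.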

[6] = read-out: growth arrest and DNA damage 45 (GADD45B), GADD45B (gene 4616); experiment: LTEA_HepaRG_GADD45B: Life Technologies and Expression Analysis (LTEA) Assay for growth arrest and DNA damage 45 (GADD45B) using HepaRG (AID 2283461); conditions: mRNA level, 48 h; actives raise or lower the signal
Method in brief: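 Differentiated human HepaRG cells in serum-free induction medium exposed 48 h in duplicate to eight concentrations, top 100 uM, half-log steps, 0.5% DMSO. GADD45B mRNA by TaqMan qRT-PCR, normalized to ACTB, GAPDH, POLR2A; bidirectional fit versus DMSO.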

[7] = read-out: ABC Transporter (ABCC3), ABCC3 (gene 8714); experiment: LTEA_HepaRG_ABCC3: Life Technologies and Expression Analysis (LTEA) Assay for ABC Transporter (ABCC3) using HepaRG (AID 2283462); conditions: mRNA level, 48 h; actives raise or lower the signal
Method in brief: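 Differentiated human HepaRG cells exposed 48 h in serum-free induction medium, 0.5% DMSO vehicle, 8-point half-log series to 100 uM in duplicate. ABCC3 mRNA by qRT-PCR, normalised to ACTB, GAPDH, POLR2A; bidirectional fit vs DMSO.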

[8] = read-out: ABC Transporter (ABCB11), ABCB11 (gene 8647); experiment: LTEA_HepaRG_ABCB11: Life Technologies and Expression Analysis (LTEA) Assay for ABC Transporter (ABCB11) using HepaRG (AID 2283463); conditions: mRNA level, 48 h; actives raise or lower the signal
Method in brief: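 ABCB11 transcript levels quantified by TaqMan qRT-PCR against three housekeeping genes after 48 h chemical exposure of HepaRG cultures. Concentrations up to 100 uM in half-log steps, 0.5% DMSO vehicle; both induction and suppression scored.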

[9] = read-out: ABC Transporter (ABCC2), ABCC2 (gene 1244); experiment: LTEA_HepaRG_ABCC2: Life Technologies and Expression Analysis (LTEA) Assay for ABC Transporter (ABCC2) using HepaRG (AID 2283464); conditions: mRNA level, 48 h; actives raise or lower the signal
Method in brief: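 Differentiated HepaRG cells in serum-free induction medium exposed 48 h to eight half-log concentrations up to 100 uM, 0.5% DMSO, in duplicate. ABCC2 mRNA measured by qRT-PCR (TaqMan, Fluidigm), normalized to ACTB, GAPDH and POLR2A. Fitted in both directions against DMSO.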

[10] = read-out: ATP-citrate lyase (ACLY), ACLY (gene 47); experiment: LTEA_HepaRG_ACLY: Life Technologies and Expression Analysis (LTEA) Assay for ATP-citrate lyase (ACLY) using HepaRG (AID 2283466); conditions: mRNA level, 48 h; actives raise or lower the signal
Method in brief: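 ACLY mRNA quantified by qRT-PCR on Fluidigm arrays against three housekeeping genes, after 48 h chemical treatment of HepaRG cells (top concentration 100 uM, half-log steps, 0.5% DMSO vehicle). Up- or down-regulation fitted relative to DMSO.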

[11] = read-out: Peroxisomal acyl-coenzyme A oxidase 1 (ACOX1) gene, ACOX1 (gene 51); experiment: LTEA_HepaRG_ACOX1: Life Technologies and Expression Analysis (LTEA) Assay for Peroxisomal acyl-coenzyme A oxidase 1 (ACOX1) gene using HepaRG (AID 2283467); conditions: mRNA level, 48 h; actives raise or lower the signal
Method in brief: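 ACOX1 transcript levels were quantified by TaqMan qRT-PCR against three housekeeping genes after 48 h chemical exposure of differentiated human HepaRG cells. Exposure used eight half-log steps topping at 100 uM, 0.5% DMSO vehicle, in duplicate. Bidirectional curve fits were made relative to DMSO.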

[12] = read-out: Bcl-2 (BAD) gene, BAD (gene 572); experiment: LTEA_HepaRG_BAD: Life Technologies and Expression Analysis (LTEA) Assay for Bcl-2 (BAD) gene using HepaRG (AID 2283469); conditions: mRNA level, 48 h; actives raise or lower the signal
Method in brief: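 Read-out: qRT-PCR of BAD mRNA, normalized to three housekeeping genes. Human HepaRG cultures got 48 h chemical exposure in 0.5% DMSO, duplicate eight-point half-log series topping at 100 uM. Gain or loss of signal fitted versus DMSO vehicle.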

[13] = read-out: Bcl-2 (BAX) gene, BAX (gene 581); experiment: LTEA_HepaRG_BAX: Life Technologies and Expression Analysis (LTEA) Assay for Bcl-2 (BAX) gene using HepaRG (AID 2283470); conditions: mRNA level, 48 h; actives raise or lower the signal
Method in brief: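 qRT-PCR read-out of BAX mRNA, normalized to three housekeeping genes, after 48 h chemical exposure of human HepaRG cells in serum-free induction medium; eight-point half-log series, top 100 uM, 0.5% DMSO vehicle; bidirectional fit versus DMSO.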

[14] = read-out: adenosine kinase (ADK) gene, ADK (gene 132); experiment: LTEA_HepaRG_ADK: Life Technologies and Expression Analysis (LTEA) Assay for adenosine kinase (ADK) gene using HepaRG (AID 2283471); conditions: mRNA level, 48 h; actives raise or lower the signal
Method in brief: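 HepaRG (human liver), 48 h chemical exposure, 8-pt half-log series, top 100 uM, 0.5% DMSO vehicle. Readout: ADK mRNA by qRT-PCR vs housekeeping genes; bidirectional curve fit relative to DMSO baseline.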

[15] = read-out: Alpha-fetoprotein (AFP) gene, AFP (gene 174); experiment: LTEA_HepaRG_AFP: Life Technologies and Expression Analysis (LTEA) Assay for Alpha-fetoprotein (AFP) gene using HepaRG (AID 2283472); conditions: mRNA level, 48 h; actives raise or lower the signal
Method in brief: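 qRT-PCR (Fluidigm TaqMan) readout of AFP transcript, normalized to three housekeeping genes, fitted bidirectionally against 0.5% DMSO baseline. HepaRG cells received chemicals for 48 h in serum-free induction medium, top concentration 100 uM, half-log steps.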

BCL2L11 (gene 10018) = experiment: LTEA_HepaRG_BCL2L11: Life Technologies and Expression Analysis (LTEA) Assay for Bcl-2 (BCL2L11) gene using HepaRG (AID 2283473); conditions: mRNA level, 48 h; actives raise or lower the signal
Method in brief: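 Differentiated human HepaRG cells were exposed 48 h in serum-free induction medium to eight half-log concentrations up to 100 uM in 0.5% DMSO, in duplicate. BCL2L11 mRNA was quantified by TaqMan qRT-PCR, normalized to ACTB, GAPDH and POLR2A; induction or repression fitted versus DMSO.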

[16] = read-out: Apolipoprotein A-V (APOA5) gene, APOA5 (gene 116519); experiment: LTEA_HepaRG_APOA5: Life Technologies and Expression Analysis (LTEA) Assay for Apolipoprotein A-V (APOA5) gene using HepaRG (AID 2283474); conditions: mRNA level, 48 h; actives raise or lower the signal
Method in brief: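 Differentiated HepaRG cells in serum-free induction medium, exposed 48 h in duplicate to eight half-log concentrations topping at 100 uM (0.5% DMSO). APOA5 mRNA by Fluidigm TaqMan qRT-PCR, normalized to ACTB, GAPDH and POLR2A; bidirectional fit versus DMSO.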

[17] = read-out: Apoptosis regulator Bcl-2 (Homo sapiens) (UniProt P10415); experiment: LTEA_HepaRG_BCL2: Life Technologies and Expression Analysis (LTEA) Assay for Bcl-2 gene using HepaRG (AID 2283475); conditions: mRNA level, 48 h; actives raise or lower the signal
Method in brief: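 qRT-PCR read-out (Fluidigm TaqMan) of BCL2 transcript, normalised to three housekeeping genes, after 48 h chemical exposure of HepaRG cells; 8-point half-log series, top 100 uM, 0.5% DMSO vehicle. Gain or loss of signal fitted relative to DMSO baseline.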

[18] = read-out: Bcl-2 (BID) gene, BID (gene 637); experiment: LTEA_HepaRG_BID: Life Technologies and Expression Analysis (LTEA) Assay for Bcl-2 (BID) gene using HepaRG (AID 2283476); conditions: mRNA level, 48 h; actives raise or lower the signal
Method in brief: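 HepaRG, 48 h exposure, 8-pt half-log series, top 100 uM, 0.5% DMSO vehicle, duplicates. Readout: BID mRNA by TaqMan qRT-PCR; housekeeping-normalized; bidirectional curve fit vs DMSO baseline.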

Caspase-3 (Homo sapiens) = Caspase-3 (Homo sapiens) (UniProt P42574); experiment: LTEA_HepaRG_CASP3: Life Technologies and Expression Analysis (LTEA) Assay for cysteine-aspartic acid protease (CASP3) using HepaRG (AID 2283477); conditions: mRNA level, 48 h; actives raise or lower the signal
Method in brief: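 Differentiated HepaRG cells, plated 48 h, were treated in duplicate in serum-free induction medium for 48 h with eight half-log concentrations up to 100 uM in 0.5% DMSO. CASP3 mRNA measured by qRT-PCR, normalized to ACTB, GAPDH, POLR2A.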

Measured: AC50

Chain of Apoptosis regulator Bcl-2 (Homo sapiens) (P10415 whole entry, looked up): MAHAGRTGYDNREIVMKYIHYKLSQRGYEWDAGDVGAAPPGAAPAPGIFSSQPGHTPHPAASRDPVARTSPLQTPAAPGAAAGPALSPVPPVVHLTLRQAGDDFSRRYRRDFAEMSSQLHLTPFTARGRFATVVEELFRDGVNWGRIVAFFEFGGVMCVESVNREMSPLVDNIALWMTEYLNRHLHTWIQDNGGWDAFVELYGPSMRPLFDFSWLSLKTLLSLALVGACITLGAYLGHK
Chain of Caspase-3 (Homo sapiens) (P42574 whole entry, looked up): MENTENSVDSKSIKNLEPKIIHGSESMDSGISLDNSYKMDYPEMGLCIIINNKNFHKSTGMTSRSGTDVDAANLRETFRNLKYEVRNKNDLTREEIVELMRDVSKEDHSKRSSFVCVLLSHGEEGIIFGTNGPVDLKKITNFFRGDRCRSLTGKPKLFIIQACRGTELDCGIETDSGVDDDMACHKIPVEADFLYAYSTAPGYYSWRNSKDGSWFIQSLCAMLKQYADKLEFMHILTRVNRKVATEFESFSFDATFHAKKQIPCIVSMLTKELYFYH

COP(=O)(OC)O/C(=C\Cl)c1cc(Cl)c(Cl)cc1Cl
inactive: [1]

CCC(=O)C(CC(C)N(C)C)(c1ccccc1)c1ccccc1 (configuration not stated)
active: [2] 55.3 µM | [7] 36.2 µM | [15] 36.2 µM
not listed: [1]
inactive: all other assays above

O=C(O)C(F)(F)C(F)(F)C(F)(F)C(F)(F)C(F)(F)C(F)(F)C(F)(F)C(F)(F)C(F)(F)C(F)(F)F
active: [4] 47.8 µM | [8] 13.7 µM | BCL2L11 (gene 10018) 47.8 µM
not listed: [1]
inactive: all other assays above

O=c1[nH]c(=O)[nH]c(=O)[nH]1
not listed: [1]
inactive: all other assays above

NC(=O)O
not listed: [1]
inactive: all other assays above
